# Laboratory results published in the supplement of paper PMC8975748.
# Counter-ions that a name gives are not always drawn.
# System: Saccharomyces cerevisiae BY4741 SeMeCo community
# Test: z-score of subpopulation abundance vs DMSO median, subpopulation auxotrophic for LUM; higher = larger share of this subpopulation than in DMSO controls
# Details: 10 µM; 24 h; SM minimal medium; subpopulation (auxotrophy): LUM
# Procedure: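 Fluorescent four-plasmid SeMeCo (self-establishing metabolically cooperating S. cerevisiae BY4741 community; plasmids pH-mRuby2, pL-mWasabi, pU-eCFP, pM-TagRFP657) was grown 24 h in minimal SM medium with each Selleck FDA-approved drug at 10 µM in 384-well plates. Cells were fixed and imaged by high-content confocal microscopy. For each auxotrophic subpopulation (and the prototroph), a z-score gives the deviation from the DMSO vehicle-control population median.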
row,Compound,z-score of subpopulation abundance
1,COc1ccc2c3c1O[C@H]1C[C@@H](O)C=C[C@@]31CCN(C)C2 [Galanthamine],1.02
2,CN(C)CCCN1c2ccccc2Sc2ccc(Cl)cc21 [Chlorpromazine HCl],0.52
3,Nc1nc2[nH]cc(CCc3ccc(C(=O)N[C@@H](CCC(=O)O)C(=O)O)cc3)c2c(=O)[nH]1 [Pemetrexed],-3.17
4,CO/N=C1\C[C@]2(C[C@@H]3C[C@@H](C/C=C(\C)C[C@@H](C)/C=C/C=C4\CO[C@@H]5[C@H](O)C(C)=C[C@@H](C(=O)O3)[C@]45O)O2)O[C@H](/C(C)=C/C(C)C)[C@H]1C [Moxidectin],0.37
5,CCCc1cc(C(N)=S)ccn1 [Protionamide],-0.28
6,O=C1[C@H]2CCCC[C@H]2C(=O)N1CCCCN1CCN(c2nsc3ccccc23)CC1 [Perospirone hydrochloride],0.12
7,CCC(=O)c1c(O)cc(O)cc1O [Flopropione],-0.46
8,CCOC(=O)C1=C[C@@H](OC(CC)CC)[C@H](NC(C)=O)[C@@H](N)C1 [Oseltamivir Phosphate],-0.21
9,CCOc1cc(N)c([N+](=O)[O-])cc1C(=O)NC1CCN(CC2CC=CCC2)CC1 (stereo not given) [Cinitapride Hydrogen Tartrate],0.94
10,O=C(O)CCCCCCCC(=O)O [Azelaic acid],-0.32
11,COc1ccc2[nH]c([S+]([O-])Cc3ncc(C)c(OC)c3C)nc2c1 (stereo not given) [Omeprazole],0.62
12,Nc1ccc(S(=O)(=O)c2ccc(N)cc2)cc1 [Dapson],0.92
13,O=c1[nH]cnc2c1ncn2[C@@H]1O[C@H](CO)[C@@H](O)[C@H]1O [Isoprinosine],-0.5
14,O=C1c2c(O)ccc(O)c2C(=O)c2c(NCCNCCO)ccc(NCCNCCO)c21 [Mitoxantrone 2HCl],-5.01
15,COc1cc2c(cc1OC)-c1cc3ccc(OC)c(OC)c3c[n+]1CC2 [Palmatine],1.08
16,Cc1nnc(SCC2=C(C(=O)O)N3C(=O)[C@@H](NC(=O)Cn4cnnn4)[C@H]3SC2)s1 [Cefazolin Sodium],0.5
17,"C[C@H](Nc1ncnc2nc[nH]c12)c1cc2cccc(Cl)c2c(=O)n1-c1ccccc1 [Duvelisib (IPI-145, INK1197)]",0.56
18,Nc1nc2ccc(OC(F)(F)F)cc2s1 [Riluzole],-0.13
19,CC[N+](CC)(CC)CCOc1cccc(OCC[N+](CC)(CC)CC)c1OCC[N+](CC)(CC)CC [Gallamine Triethiodide],-0.03
20,CC(C[N+](C)(C)C)OC(N)=O (stereo not given) [Bethanechol chloride],-0.42

row,Compound,z-score of subpopulation abundance
1,CC[C@H](C)[C@H](N)C1=N[C@H](C(=O)N[C@@H](CC(C)C)C(=O)N[C@H](CCC(=O)O)C(=O)N[C@H](C(=O)N[C@H]2CCCCNC(=O)[C@H](CC(N)=O)NC(=O)[C@@H](CC(=O)O)NC(=O)[C@H](Cc3cnc[nH]3)NC(=O)[C@@H](Cc3ccccc3)NC(=O)[C@H]([C@@H](C)CC)NC(=O)[C@@H](CCCN)NC2=O)[C@@H](C)CC)CS1 [Bacitracin],0.84
2,OCCN1CCN(CCCN2c3ccccc3Sc3ccc(C(F)(F)F)cc32)CC1 [Fluphenazine dihydrochloride],0.9
3,CN1[C@@H]2CC[C@H]1C[C@@H](OC(c1ccccc1)c1ccccc1)C2 [Benztropine mesylate],-0.36
4,NC(=N\CCCCCC/N=C(N)/N=C(\N)Nc1ccc(Cl)cc1)/N=C(\N)Nc1ccc(Cl)cc1 [Chlorhexidine diacetate],1.19
5,CNS(=O)(=O)CCc1ccc2[nH]cc(C3CCN(C)CC3)c2c1 [Naratriptan HCl],-0.24
6,COc1cc([C@@H]2c3cc4c(cc3[C@@H](O[C@@H]3O[C@@H]5CO[C@@H](c6cccs6)O[C@H]5[C@H](O)[C@H]3O)[C@H]3COC(=O)[C@H]23)OCO4)cc(OC)c1O [Teniposide],1.42
7,CCC[C@@H]1C[C@@H](C(=O)N[C@@H]([C@H]2O[C@H](SC)[C@H](O)[C@@H](O)[C@H]2O)[C@H](C)Cl)N(C)C1 [Clindamycin HCl],0.28
8,NC(=O)c1cn(Cc2c(F)cccc2F)nn1 [Rufinamide],0.43
9,COc1cccc2c1C(=O)c1c(O)c3c(c(O)c1C2=O)CC(O)(C(=O)CO)CC3OC1CC(N)C(O)C(C)O1 (stereo not given) [Doxorubicin (Adriamycin) HCl],4.19
10,Cc1cccc(C)c1OCC(C)N (stereo not given) [Mexiletine HCl],-0.37
11,CC[C@H]1OC(=O)[C@H](C)[C@@H](O[C@H]2C[C@@](C)(OC)[C@@H](O)[C@H](C)O2)[C@H](C)[C@@H](O[C@@H]2O[C@H](C)C[C@H](N(C)C)[C@H]2O)[C@](C)(O)C[C@@H](C)CN[C@H](C)[C@@H](O)[C@]1(C)O [Azathramycin],-0.37
12,CN1C[C@@H]2C[C@H]1CN2c1cc2c(cc1F)c(=O)c(C(=O)O)cn2C1CC1 [Danofloxacin Mesylate],-0.46
13,Cn1c([N+](=O)[O-])cnc1COC(N)=O [Ronidazole],-0.5
14,O=C(O)c1cc(O)c2c(c1)[C@H]([C@H]1c3cc(C(=O)O)cc(O)c3C(=O)c3c(O[C@@H]4O[C@H](CO)[C@@H](O)[C@H](O)[C@H]4O)cccc31)c1cccc(O[C@@H]3O[C@H](CO)[C@@H](O)[C@H](O)[C@H]3O)c1C2=O [Sennoside A],-0.81
15,Cc1ccsc1/C=C/C1=NCCCN1C [Morantel tartrate],-0.24
16,C#CCN[C@@H]1CCc2ccccc21 [Rasagiline],0.07
17,CN(C)[C@@H](CCOc1cccc2ccccc12)c1ccccc1 [Dapoxetine HCl],0.92
18,CC1(C)S[C@@H]2[C@H](NC(=O)Cc3ccccc3)C(=O)N2[C@H]1C(=O)O [Penicillin G Sodium],-0.52
19,CCC(C)(C)c1ccc(CC(C)CN2C[C@@H](C)O[C@@H](C)C2)cc1 (stereo not given in full) [Amorolfine HCl],3.94
20,OB1OCc2cc(F)ccc21 [Tavaborole (AN-2690)],16.4
